The values below come from PMC7862700, “An all-to-all approach to the identification of sequence-specific readers for epigenetic DNA modifications on cytosine”.

Experiment in all cases: DAPPL (digital affinity profiling via proximity ligation, sequencing); 10 mM Tris-HCl pH 7.5, 50 mM NaCl, 1 mM DTT, 4% glycerol, room temperature, 30 min; GST-TFs on glutathione beads, 16-mer random dsDNA library, 0.1% formaldehyde crosslink after washing; high values mean tight binding
Holding throughout (details): protein: recombinant; tags: N-terminal GST; dsDNA, one strand shown

Assay [1] concerns the target T1, FLI1 (Homo sapiens, UniProt Q01543 1-452).
T1 sequence: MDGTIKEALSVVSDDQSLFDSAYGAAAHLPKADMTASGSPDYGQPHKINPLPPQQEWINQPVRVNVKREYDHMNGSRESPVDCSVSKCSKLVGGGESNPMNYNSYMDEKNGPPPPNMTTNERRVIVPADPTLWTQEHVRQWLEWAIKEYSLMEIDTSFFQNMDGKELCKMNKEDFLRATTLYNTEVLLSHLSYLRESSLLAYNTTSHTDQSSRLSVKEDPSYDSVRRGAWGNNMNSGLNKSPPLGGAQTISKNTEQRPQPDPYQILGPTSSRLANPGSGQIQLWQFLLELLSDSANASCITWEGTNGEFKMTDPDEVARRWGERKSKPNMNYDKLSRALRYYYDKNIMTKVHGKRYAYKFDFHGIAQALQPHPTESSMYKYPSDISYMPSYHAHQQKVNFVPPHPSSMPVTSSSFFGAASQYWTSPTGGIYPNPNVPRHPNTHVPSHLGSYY
In outline:
(§1)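 In yeast, human transcription factors were expressed with a GST fusion, then pulled down on glutathione beads and given DNA barcodes. Pooled with a tag-only sample, they were exposed to 200 nmole of a 16-mer random double-stranded DNA library (Tris/NaCl/DTT/glycerol buffer, room temperature, 30 min), washed, crosslinked with 0.1% formaldehyde, proximity-ligated using BsaI/T4 ligase for 1 h at 37 °C, PCR-amplified and read on an Illumina NextSeq500. Each hexamer's frequency of reads for a factor, divided by the matching frequency for the tag-only sample, gives the binding signal.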

For assay [2], the target named is T2, ELK1 (Homo sapiens, UniProt P19419 1-428).
T2 sequence: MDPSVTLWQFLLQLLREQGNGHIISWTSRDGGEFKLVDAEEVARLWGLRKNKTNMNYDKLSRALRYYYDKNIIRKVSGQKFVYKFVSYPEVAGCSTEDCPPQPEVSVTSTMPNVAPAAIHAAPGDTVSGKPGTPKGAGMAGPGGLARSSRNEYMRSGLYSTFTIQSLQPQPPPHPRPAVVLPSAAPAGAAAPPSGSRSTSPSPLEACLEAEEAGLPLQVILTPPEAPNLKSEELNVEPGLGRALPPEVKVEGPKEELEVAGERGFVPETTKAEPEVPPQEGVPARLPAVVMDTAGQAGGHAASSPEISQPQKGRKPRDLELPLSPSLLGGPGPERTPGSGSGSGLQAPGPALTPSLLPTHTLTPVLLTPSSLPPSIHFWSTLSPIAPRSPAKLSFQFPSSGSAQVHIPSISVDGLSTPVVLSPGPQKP
A digest of the protocol:
as §1

Assay [3] deals with T3, GABPA (Homo sapiens, UniProt Q06546 1-454).
T3 sequence: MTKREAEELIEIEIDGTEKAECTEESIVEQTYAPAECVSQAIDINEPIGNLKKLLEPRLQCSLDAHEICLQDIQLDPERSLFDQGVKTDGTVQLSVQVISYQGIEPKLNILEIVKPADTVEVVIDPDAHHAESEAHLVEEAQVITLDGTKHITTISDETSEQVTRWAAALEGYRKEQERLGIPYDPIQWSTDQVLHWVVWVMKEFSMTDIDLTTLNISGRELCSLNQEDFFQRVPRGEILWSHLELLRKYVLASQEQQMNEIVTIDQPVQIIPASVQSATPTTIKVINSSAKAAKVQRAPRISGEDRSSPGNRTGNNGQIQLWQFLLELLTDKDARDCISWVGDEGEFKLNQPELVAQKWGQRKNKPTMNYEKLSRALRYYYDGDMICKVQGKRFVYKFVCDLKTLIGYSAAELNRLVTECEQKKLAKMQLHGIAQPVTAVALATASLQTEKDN
In outline:
as §1

Assay [4] has as its target T4, ERG (Homo sapiens, UniProt P11308 1-479).
T4 sequence: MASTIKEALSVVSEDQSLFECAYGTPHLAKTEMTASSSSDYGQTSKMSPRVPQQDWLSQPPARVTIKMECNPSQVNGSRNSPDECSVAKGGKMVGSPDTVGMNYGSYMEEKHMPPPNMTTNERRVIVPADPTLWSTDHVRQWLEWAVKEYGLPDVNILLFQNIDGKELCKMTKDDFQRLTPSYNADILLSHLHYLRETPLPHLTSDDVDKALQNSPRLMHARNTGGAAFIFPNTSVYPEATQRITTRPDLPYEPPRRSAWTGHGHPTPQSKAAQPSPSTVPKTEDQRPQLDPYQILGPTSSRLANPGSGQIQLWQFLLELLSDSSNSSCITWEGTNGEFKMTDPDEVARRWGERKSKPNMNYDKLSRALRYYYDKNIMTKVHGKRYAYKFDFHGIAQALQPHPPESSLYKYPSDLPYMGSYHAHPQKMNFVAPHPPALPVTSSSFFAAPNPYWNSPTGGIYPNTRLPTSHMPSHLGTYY
A digest of the protocol:
as §1

Assay [5] concerns the target ELF1 (Homo sapiens, UniProt P32519 1-619). In outline: as §1
The target of assay [6] is T5, EHF (Homo sapiens, UniProt Q9NZC4 1-300).
T5 sequence: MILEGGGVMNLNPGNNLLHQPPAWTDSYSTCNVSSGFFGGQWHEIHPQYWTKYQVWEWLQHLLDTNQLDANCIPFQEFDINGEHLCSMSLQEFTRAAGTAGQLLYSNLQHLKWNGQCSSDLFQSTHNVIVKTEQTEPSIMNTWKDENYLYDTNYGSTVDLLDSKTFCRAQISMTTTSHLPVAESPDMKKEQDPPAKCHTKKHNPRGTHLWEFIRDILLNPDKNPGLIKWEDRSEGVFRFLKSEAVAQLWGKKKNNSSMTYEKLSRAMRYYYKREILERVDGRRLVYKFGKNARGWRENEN
A digest of the protocol:
as §1

For assay [7], the target named is SPI1 (Homo sapiens, UniProt P17947 1-270). In outline:
as §1

The target of assay [8] is SPIB (Homo sapiens, UniProt Q01892 1-262). In outline:
as §1

Assay [9] deals with T6, ELK3 (Homo sapiens, UniProt P41970 1-407).
T6 sequence: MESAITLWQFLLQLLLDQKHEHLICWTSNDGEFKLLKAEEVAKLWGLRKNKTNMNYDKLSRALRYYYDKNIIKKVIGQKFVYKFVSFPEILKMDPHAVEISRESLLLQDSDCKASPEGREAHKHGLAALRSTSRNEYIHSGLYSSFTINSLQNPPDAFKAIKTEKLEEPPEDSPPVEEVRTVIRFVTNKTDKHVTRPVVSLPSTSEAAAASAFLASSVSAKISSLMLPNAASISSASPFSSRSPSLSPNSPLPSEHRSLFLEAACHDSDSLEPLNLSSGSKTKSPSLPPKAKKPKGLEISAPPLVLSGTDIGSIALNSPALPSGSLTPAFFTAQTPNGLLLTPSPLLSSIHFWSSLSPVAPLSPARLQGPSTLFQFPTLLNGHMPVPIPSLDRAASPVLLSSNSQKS
In outline:
as §1

SPIB, sequence (Q01892 whole entry): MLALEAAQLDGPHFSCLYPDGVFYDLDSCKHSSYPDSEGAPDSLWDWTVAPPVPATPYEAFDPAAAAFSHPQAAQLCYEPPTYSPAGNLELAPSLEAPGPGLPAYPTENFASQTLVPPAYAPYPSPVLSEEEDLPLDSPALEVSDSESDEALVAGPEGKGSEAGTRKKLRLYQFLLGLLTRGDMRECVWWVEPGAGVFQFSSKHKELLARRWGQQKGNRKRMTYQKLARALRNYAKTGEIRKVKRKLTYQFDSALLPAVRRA
ELF1, sequence (P32519 whole entry): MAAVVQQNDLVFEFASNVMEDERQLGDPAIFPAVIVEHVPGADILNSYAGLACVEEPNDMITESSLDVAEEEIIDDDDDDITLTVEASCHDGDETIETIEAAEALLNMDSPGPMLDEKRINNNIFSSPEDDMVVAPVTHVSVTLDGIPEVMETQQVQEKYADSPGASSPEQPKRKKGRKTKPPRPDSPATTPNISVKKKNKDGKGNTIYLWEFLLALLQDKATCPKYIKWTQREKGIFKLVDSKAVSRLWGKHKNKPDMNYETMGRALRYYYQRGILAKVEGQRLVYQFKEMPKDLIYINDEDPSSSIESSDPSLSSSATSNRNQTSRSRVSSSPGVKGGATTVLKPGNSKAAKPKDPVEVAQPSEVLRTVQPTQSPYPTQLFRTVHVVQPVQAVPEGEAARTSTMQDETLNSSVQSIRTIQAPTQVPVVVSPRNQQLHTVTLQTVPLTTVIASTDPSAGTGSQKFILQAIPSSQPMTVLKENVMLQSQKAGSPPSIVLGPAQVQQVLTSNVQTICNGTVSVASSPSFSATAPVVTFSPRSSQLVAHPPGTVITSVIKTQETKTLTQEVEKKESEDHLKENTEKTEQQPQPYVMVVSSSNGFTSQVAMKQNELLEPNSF

Take TGAATA: the binding signal in [1] is 1.05 fold enrichment (6-mer frequency, TF over GST control); in assay [2], 1.11 fold enrichment (6-mer frequency, TF over GST control); in assay [3], 1.2 fold enrichment (6-mer frequency, TF over GST control); in assay [4], 1.08 fold enrichment (6-mer frequency, TF over GST control); in assay [5], 1.1 fold enrichment (6-mer frequency, TF over GST control); in assay [6], 1.12 fold enrichment (6-mer frequency, TF over GST control). In addition, the binding signal is 1.08 fold enrichment (6-mer frequency, TF over GST control) in assay [7]; 1.05 fold enrichment (6-mer frequency, TF over GST control) in assay [8]; 1.06 fold enrichment (6-mer frequency, TF over GST control) in assay [9].

Regarding ATAGAA, the binding signal is 1.02 fold enrichment (6-mer frequency, TF over GST control) in assay [1]; 1.04 fold enrichment (6-mer frequency, TF over GST control) in assay [2]; 1.04 fold enrichment (6-mer frequency, TF over GST control) in assay [3]; 1.06 fold enrichment (6-mer frequency, TF over GST control) in assay [4]; 1.05 fold enrichment (6-mer frequency, TF over GST control) in assay [5]; 1.07 fold enrichment (6-mer frequency, TF over GST control) in assay [6]. Also, the binding signal in [7] was 1.16 fold enrichment (6-mer frequency, TF over GST control); in [8], 1.08 fold enrichment (6-mer frequency, TF over GST control); in assay [9], 1.13 fold enrichment (6-mer frequency, TF over GST control).

Take CAATAT: the binding signal in assay [1] is 1.27 fold enrichment (6-mer frequency, TF over GST control); in assay [2], 1.29 fold enrichment (6-mer frequency, TF over GST control); in assay [3], 1.26 fold enrichment (6-mer frequency, TF over GST control); in [4], 1.2 fold enrichment (6-mer frequency, TF over GST control); in assay [5], 1.28 fold enrichment (6-mer frequency, TF over GST control); in [6], 1.24 fold enrichment (6-mer frequency, TF over GST control). Further, the binding signal was 1.23 fold enrichment (6-mer frequency, TF over GST control) in assay [7]; 1.23 fold enrichment (6-mer frequency, TF over GST control) in assay [8]; 1.31 fold enrichment (6-mer frequency, TF over GST control) in assay [9].

With CATATT, the binding signal in assay [1] is 1.22 fold enrichment (6-mer frequency, TF over GST control); in assay [2], 1.17 fold enrichment (6-mer frequency, TF over GST control); in [3], 1.27 fold enrichment (6-mer frequency, TF over GST control); in [4] it was 1.26 fold enrichment (6-mer frequency, TF over GST control); in assay [5] it was 1.24 fold enrichment (6-mer frequency, TF over GST control); in assay [6], 1.17 fold enrichment (6-mer frequency, TF over GST control). The binding signal in [7] is 1.27 fold enrichment (6-mer frequency, TF over GST control); in assay [8], 1.28 fold enrichment (6-mer frequency, TF over GST control); in assay [9] it was 1.17 fold enrichment (6-mer frequency, TF over GST control).

Consider AAGAAA, for which the binding signal is 1.08 fold enrichment (6-mer frequency, TF over GST control) in assay [1]; 1.14 fold enrichment (6-mer frequency, TF over GST control) in assay [2]; 1.25 fold enrichment (6-mer frequency, TF over GST control) in assay [3]; 1.2 fold enrichment (6-mer frequency, TF over GST control) in assay [4]; 1.15 fold enrichment (6-mer frequency, TF over GST control) in assay [5]; 1.18 fold enrichment (6-mer frequency, TF over GST control) in assay [6]. Moreover, the binding signal was 1.22 fold enrichment (6-mer frequency, TF over GST control) in [7]; 1.1 fold enrichment (6-mer frequency, TF over GST control) in [8]; 1.22 fold enrichment (6-mer frequency, TF over GST control) in assay [9].

TTATCC: the binding signal in assay [1] was 1.47 fold enrichment (6-mer frequency, TF over GST control); in assay [2], 1.39 fold enrichment (6-mer frequency, TF over GST control); in [3], 1.37 fold enrichment (6-mer frequency, TF over GST control); in assay [4], 1.43 fold enrichment (6-mer frequency, TF over GST control); in assay [5], 1.31 fold enrichment (6-mer frequency, TF over GST control); in assay [6] it was 1.52 fold enrichment (6-mer frequency, TF over GST control). For the same sequence, the binding signal is 1.41 fold enrichment (6-mer frequency, TF over GST control) in assay [7]; 1.54 fold enrichment (6-mer frequency, TF over GST control) in assay [8]; 1.5 fold enrichment (6-mer frequency, TF over GST control) in assay [9].

Turning to TTCCCA, the binding signal in [1] was 1.18 fold enrichment (6-mer frequency, TF over GST control); in assay [2], 1.3 fold enrichment (6-mer frequency, TF over GST control); in assay [3], 1.2 fold enrichment (6-mer frequency, TF over GST control); in assay [4], 1.3 fold enrichment (6-mer frequency, TF over GST control); in [5], 1.3 fold enrichment (6-mer frequency, TF over GST control); in assay [6] it was 1.34 fold enrichment (6-mer frequency, TF over GST control). Besides, the binding signal was 1.28 fold enrichment (6-mer frequency, TF over GST control) in assay [7]; 1.34 fold enrichment (6-mer frequency, TF over GST control) in assay [8]; 1.17 fold enrichment (6-mer frequency, TF over GST control) in [9].
